Source: the supplement of paper PMC12340641

Target: IKZF1 (dCK*-IKZF1 fusion in HEK293FT) (UniProt Q13422)
Experiment: inhibition of IKZF1 HTRF signal (DMSO = 0%, pomalidomide 10 uM = 100%); higher = lower IKZF1 protein level
Conditions: compound concentration: 5 uM, overnight (~20 h)
In short: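 After overnight treatment at 37 °C with 5 μM compound in single wells, HEK293FT cells (2000/well, 384-well) stably expressing an IKZF1 fusion were lysed for 30 min at room temperature. A commercial HTRF total-IKZF1 antibody kit was incubated with the lysate overnight, and the time-resolved FRET ratio at 665/620 nm was corrected for background. Data are given as percent inhibition of IKZF1 signal relative, on each plate, to vehicle and a reference degrader, set at 0% and 100% respectively.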

Sequence of IKZF1 (dCK*-IKZF1 fusion in HEK293FT) (Q13422 whole entry, looked up, the tested form may be a part): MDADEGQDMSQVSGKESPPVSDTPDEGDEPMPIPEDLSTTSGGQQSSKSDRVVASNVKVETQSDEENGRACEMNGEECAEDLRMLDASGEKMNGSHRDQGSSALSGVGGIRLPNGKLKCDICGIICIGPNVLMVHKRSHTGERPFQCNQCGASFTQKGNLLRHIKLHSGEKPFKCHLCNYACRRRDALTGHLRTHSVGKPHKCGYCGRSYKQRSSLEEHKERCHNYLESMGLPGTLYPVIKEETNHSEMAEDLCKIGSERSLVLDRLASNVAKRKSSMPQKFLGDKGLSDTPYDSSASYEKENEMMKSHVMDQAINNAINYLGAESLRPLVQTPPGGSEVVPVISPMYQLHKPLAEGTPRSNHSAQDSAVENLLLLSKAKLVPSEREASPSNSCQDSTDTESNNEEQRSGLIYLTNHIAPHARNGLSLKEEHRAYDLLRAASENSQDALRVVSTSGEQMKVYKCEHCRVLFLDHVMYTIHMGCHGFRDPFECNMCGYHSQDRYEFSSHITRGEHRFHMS

Compound | inhibition of IKZF1 HTRF signal [%]
O=[N+]([O-])/C=C/c1ccc2c(c1)OCO2 | -44.2
CO[C@H]1[C@H](O)[C@H](O[C@H]2CC[C@@]3(C=O)[C@H](CC[C@@H]4[C@@H]3CC[C@]3(C)[C@@H](C5=CC(=O)OC5)CC[C@]43O)C2)O[C@@H](C)[C@@H]1O [Peruvoside] | 94.1
Cc1cc(O)c2c(=O)c3c(O)cc(O)c4c5c(O)cc(O)c6c(=O)c7c(O)cc(C)c8c1c2c(c34)c(c78)c65 [Hypericin] | 13.4
CCC(C)[C@H]1O[C@]2(C=C[C@@H]1C)C[C@@H]1C[C@@H](C/C=C(\C)[C@@H](OC3C[C@H](OC)C(O[C@H]4C[C@H](OC)[C@@H](O)[C@H](C)O4)[C@H](C)O3)[C@@H](C)/C=C/C=C3\CO[C@@H]4[C@H](O)C(C)=C[C@@H](C(=O)O1)[C@]34O)O2 (stereo not given in full) [ABAMECTIN (avermectin B1a shown)] | -61.7
CC[C@H]1C2CC3[C@@H]4N(C)c5ccccc5[C@]45C[C@@H](C2C5O)N3[C@@H]1O (stereo not given in full) | -0.05
O=C1/C(=C/c2ccccc2)C[C@@]2(O)C3Cc4ccc(O)c5c4[C@@]2(CCN3CC2CC2)[C@H]1O5 | 27.9
CO[C@@]12C(=COC(N)=O)c3c(O)c(N)c(C)c(O)c3N1C[C@@H]1N[C@@H]12 [Mitomycin C] | 15.8
CC(Cc1ccccc1)NCCC(c1ccccc1)c1ccccc1 (stereo not given) [prenylamine] | -23.8

Test system: HEK293FT dCK*-only
Experiment: relative growth in counter assay (no AraC = 100%, AraC + DMSO = 0%); higher = more growth rescue independent of IKZF1
Conditions: compound concentration: 5 uM; AraC concentration: 0.3 uM; overnight pretreatment + 4 days AraC
In short: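 Counter assay in HEK293FT cells expressing dCK* alone (300/well, 384-well). Cells received 5 μM compound 2 h after seeding, then after overnight at 37 °C a nucleoside suicide substrate at 0.3 μM plus medium for 4 days. On day 5, Hoechst 33342-stained nuclei were counted by imaging. Relative growth was normalised per plate to wells without suicide substrate (100%) and substrate plus vehicle (0%).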

Compound | relative growth in counter assay [%]
ClC(C=C3)=C(Cl)C=[C@@]3[C@H]2C1=CC=CC=C1[C@H](NC)C2 [indatraline] | 0.14
O=c1[nH]c2ccccc2n1C1CCN(CCCC(c2ccc(F)cc2)c2ccc(F)cc2)CC1 [Pimozide] | -9.38
CC(C)C[C@H](NC(=O)[C@@H](O)[C@H](N)Cc1ccccc1)C(=O)NCCOCCOCCOCC(=O)O[C@H]1CC[C@H]2[C@@H]3CC[C@H]4CC(=O)CC[C@]4(C)[C@H]3CC[C@]12C.O=C(O)C(F)(F)F [PROTAC AR Degrader-4 (TFA)] | 12.3
Oc1c(I)cc(I)cc1I | 4.58
c1ccc(CCCN2CCN(CCOC(c3ccccc3)c3ccccc3)CC2)cc1 | -4.09
c1ccc2c(c1)Sc1ccccc1N2CC1CN2CCC1CC2 (stereo not given) [levomequitazine] | -5.25
C(=C\c1ccccc1)/CN1CCN(CCOC(c2ccccc2)c2ccccc2)CC1 | -4.14
C[C@H]1O[C@@H](O[C@H]2[C@@H](O)C[C@H](O[C@H]3[C@@H](O)C[C@H](O[C@H]4CC[C@@]5(C)[C@H](CC[C@@H]6[C@@H]5C[C@@H](O)[C@]5(C)C(c7coc(O)c7)CC[C@]65O)C4)O[C@@H]3C)O[C@@H]2C)C[C@H](O)[C@@H]1O (stereo not given in full) [Digoxin] | -34.1
O=c1[nH]c2ccccc2n1C1CCN(CCCC(c2ccc(F)cc2)c2ccc(F)cc2)CC1 | 3.23
C=C1[C@@H](C)[C@H]2[C@H](Cc3ccccc3)NC(=O)[C@]23OC(=O)/C=C/[C@H](O)CCC[C@@H](C)C/C=C/[C@H]3[C@@H]1O [Cytochalasin B] | -30.2
C[C@]12CC[C@H](O)C[C@H]1CC[C@@H]1[C@@H]2C[C@@H](O)[C@]2(C)[C@@H](C3=CC(=O)OC3)CC[C@]12O [Digoxigenin] | -33.8
Clc1ccc(N2CCN(Cc3c[nH]c4ncccc34)CC2)cc1 | 6.88
COc1cc2cc(c1Cl)N(C)C(=O)C[C@H](OC(=O)C(C)C)[C@]1(C)O[C@H]1[C@H](C)[C@@H]1C[C@@](O)(NC(=O)O1)[C@H](OC)/C=C/C=C(\C)C2 [Ansamitocin P-3] | -34.3
COc1cc([C@@H]2c3cc4c(cc3[C@H](O)[C@H]3COC(=O)[C@H]23)OCO4)cc(OC)c1OC | -33.7
COC(=O)[C@@]12OC[C@]34[C@H]([C@@H](O)[C@@H]1O)[C@@]1(C)CC(=O)C(O)=C(C)[C@@H]1C[C@H]3OC(=O)[C@H](OC(=O)/C=C(\C)C(C)C)[C@@H]24 [Bruceantin] | -34.9
CCCCCCC[n+]1ccc(-c2cc[n+](CCCCCCC)cc2)cc1 | -12.3
C[C@]12CC[C@H](O)C[C@H]1CC[C@@H]1[C@@H]2CC[C@]2(C)[C@@H](C3=CC(=O)OC3)CC[C@]12O [digitoxigenin] | -34.6
COc1cc2c(c(OC)c1OC)-c1ccc(OC)c(=O)cc1[C@@H](NC(C)=O)CC2 | -34.4
Oc1cc(Cl)ccc1Oc1ccc(Cl)cc1Cl | -4.14

Compound | relative growth in counter assay [%]
O=C(N/N=C/c1ccc([N+](=O)[O-])o1)c1cc([N+](=O)[O-])cc([N+](=O)[O-])c1O | -3.38
CC[C@@]1(O)C(=O)OCc2c1cc1n(c2=O)Cc2cc3ccccc3nc2-1 [camptothecin] | -34.5
COc1cc([C@@H]2c3cc4c(cc3[C@H](O)[C@H]3COC(=O)C23)OCO4)cc(OC)c1OC (stereo not given in full) [Podofilox] | -34
CC(=O)OC[C@]12CCC(C)=C[C@H]1O[C@@H]1[C@H](O)[C@@H](OC(C)=O)[C@@]2(C)[C@@]12CO2 [Diacetoxyscirpenol] | -34.2
O=c1n(Cl)c(=O)n(Cl)c(=O)n1Cl | -2.72
CCO[C@H]1O[C@@H]2O[C@@]3(C)CC[C@H]4[C@H](C)CC[C@@H]([C@H]1C)[C@@]24OO3 [Artemotil] | -27.3
C[C@]12CCC3C(CC[C@]4(O)C[C@@H](O)CC[C@]34C=O)[C@@]1(O)CCC2C1=CC(=O)OC1 (stereo not given in full) [Strophantidin] | -32.9
c1ccc2c(c1)sc1ccccc12 | -4.73
O=c1c2ccccc2[se]n1-c1ccccc1 | -8.59
CO[C@H]1C[C@H](O[C@H]2CC[C@@]3(C)[C@H](CC[C@@H]4[C@@H]3CC[C@]3(C)[C@@H](C5=CC(=O)OC5)[C@@H](OC(C)=O)C[C@]43O)C2)O[C@@H](C)[C@@H]1O [Oleandrin] | -35
O=[N+]([O-])/C=C/c1ccc2c(c1)OCO2 | -33.6
CO[C@H]1[C@H](O)[C@H](O[C@H]2CC[C@@]3(C=O)[C@H](CC[C@@H]4[C@@H]3CC[C@]3(C)[C@@H](C5=CC(=O)OC5)CC[C@]43O)C2)O[C@@H](C)[C@@H]1O [Peruvoside] | -34.2
Cc1cc(O)c2c(=O)c3c(O)cc(O)c4c5c(O)cc(O)c6c(=O)c7c(O)cc(C)c8c1c2c(c34)c(c78)c65 [Hypericin] | -9.3
CCC(C)[C@H]1O[C@]2(C=C[C@@H]1C)C[C@@H]1C[C@@H](C/C=C(\C)[C@@H](OC3C[C@H](OC)C(O[C@H]4C[C@H](OC)[C@@H](O)[C@H](C)O4)[C@H](C)O3)[C@@H](C)/C=C/C=C3\CO[C@@H]4[C@H](O)C(C)=C[C@@H](C(=O)O1)[C@]34O)O2 (stereo not given in full) [ABAMECTIN (avermectin B1a shown)] | -8.1
CC[C@H]1C2CC3[C@@H]4N(C)c5ccccc5[C@]45C[C@@H](C2C5O)N3[C@@H]1O (stereo not given in full) | 5.04
O=C1/C(=C/c2ccccc2)C[C@@]2(O)C3Cc4ccc(O)c5c4[C@@]2(CCN3CC2CC2)[C@H]1O5 | -34.5
CO[C@@]12C(=COC(N)=O)c3c(O)c(N)c(C)c(O)c3N1C[C@@H]1N[C@@H]12 [Mitomycin C] | -25.9
CC(Cc1ccccc1)NCCC(c1ccccc1)c1ccccc1 (stereo not given) [prenylamine] | 9.26
